About 50,000 (12%) of roughly 420,000 compounds were called active. Entries that show only a call come without a potency. About 26% were inconclusive and are not listed. The sample holds actives, similar compounds and a random draw of the others, so the mix is not that of the screen. The call rests on the fitted dose curve; in most records, active means well fitted inhibition curve with a large enough effect; inconclusive means small, poorly fitted or top-dose-only effect; inactive means flat fitted curve, though single readings scatter.
Potency means the concentration at half of the fitted maximal effect.

The test is described as follows: qHTS for Inhibitors of human tyrosyl-DNA phosphodiesterase 1 (TDP1): qHTS in cells in presence of CPT. Further: nearly all actives have a fitted effect of over 55% in size. The settings on record: chicken DT40 Tdp1-/-;hTDP1 cells + 20 nM CPT, ATP luminescence, 48 h; series mostly up to 46.2 µM. The method, boiled down:
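Chicken DT40 Tdp1-/- cells stably complemented with human TDP1 were seeded at 400 cells/well in medium containing 20 nM camptothecin, exposed to pin-transferred compounds, and grown at 37 °C for at least 48 hr. Viability was read as ATP luminescence.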
Consider `N[C@H]1CN(c2c(F)cc3c(=O)c(C(=O)O)cn(C4C[C@H]4F)c3c2Cl)CC12CC2` (stereo not given in full), for which the Potency result was “inactive”.
Same read-out and setting: as for `COc1ccc(CCNc2nc3ccc(C)cc3n3cnnc23)cc1OC`, the figure is 14.6 µM (active); as for `CCn1c(SCC(=O)NC2=NCCS2)nnc1C(C)NC(=O)c1ccccc1F` (stereo not given), “inactive”.
Regarding `COCCCNC(=O)CN1C(=O)CSc2ccc(S(=O)(=O)N3CCOCC3)cc21`, the Potency entry is “inactive”.
Still for that read-out and setting: the value for `CN1CCN(NC(=O)Nc2ccc(Br)cc2)CC1` was “inactive”; that for `C=CC1=C(C(=O)O)N2C(=O)[C@@H](NC(=O)/C(=N\OCC(=O)O)c3csc(N)n3)[C@H]2SC1` was “inactive”; that for `O=C(CN1CCCCC1)NC(=O)Nc1ccccc1F` was “inactive”.
As to `CCCCC(NS(=O)(=O)c1ccc(C)cc1)C(=O)Oc1ccc2c3c(c(=O)oc2c1)CCC3` (stereo not given), the Potency result was “inactive”.
In the case of `Cc1ccc(N(CC(=O)NCc2ccc(Cl)cc2)S(=O)(=O)N(C)C)cc1`, the Potency entry is “inactive”.
Same read-out and setting: the value for `c1ccc(CNc2ncnc3[nH]ncc23)cc1` was 20.6 µM (active); that for `Cc1cccc(N2CCN(c3c(CN4CCCC4)c(=O)oc4ccccc34)CC2)c1C` was “inactive”.
As for `CCOc1ccc(CCNC(=O)COC(=O)c2ccc(C)c(S(=O)(=O)N3CCOCC3)c2)cc1OCC`, the Potency result is “inactive”.
The same measure, in the same setting: as for `Cc1csc(NC(=O)CSc2nnc(-c3cccnc3)o2)n1`, the entry is “inactive”; as for `CCn1c(=O)c2ccccc2n(CC(=O)N2CCCc3ccccc32)c1=O`, “inactive”; as for `NC(N)=Nc1nc(-c2ccccc2)c2cc(Cl)ccc2n1`, 16.4 µM (active).
As for `Cc1cc(Cl)ccc1OCc1nc(-c2ccncc2)no1`, the Potency entry was “inactive”.
On the same count and under the same terms, the value for `CCOc1ccc(-c2cc(C(=O)N/N=C/c3ccc(O)cc3)c3ccccc3n2)cc1` was 1.84 µM (active).
As for `CCCCCCN1C[C@@H](O)[C@H](n2cc(COC(=O)c3ccccc3)nn2)C[C@@H]1c1ccc(Cl)cc1`, the Potency entry is “inactive”.
Take `COc1ccccc1N1CCN(c2ncnc3onc(-c4cccc(Cl)c4)c23)CC1`: the Potency result is “inactive”.
For the molecule `Cc1nn(CC(=O)N2CCN(c3cccc(C(F)(F)F)c3)CC2)c(=O)c2cc3sccc3n12`, the Potency entry is “inactive”.
For `C=CCNC(=O)COC(=O)CNC(=O)c1cc(Cl)cc([N+](=O)[O-])c1`, the Potency result was “inactive”.
Consider `CCc1nccn1S(=O)(=O)c1cccc([N+](=O)[O-])c1`, for which the Potency entry was “inactive”.
Turning to `CCOC(=O)C1CCCN(C(=O)CN(c2ccc(OC)cc2)S(=O)(=O)c2c(C)noc2C)C1` (stereo not given), the Potency entry is “inactive”.
Take `C[C@@H]1CN([C@@H](C)CO)C(=O)c2cc(NS(C)(=O)=O)ccc2O[C@@H](C)CCCCO[C@H]1CN(C)C(=O)Nc1ccc2c(c1)OCO2`: the Potency entry is “inactive”.
Regarding `CSc1ncnc2c1ncn2CC(=O)C1CCC2C3CCC4=CC(=O)CCC4(C)C3CCC12C` (stereo not given), the Potency was 5.8 µM (active).
Still for that read-out and setting: as for `COc1ccc(Cl)cc1NC(=O)CCN1CCOCC1`, the entry is “inactive”; as for `O=S(=O)(Cc1nnnn1-c1ccccc1)c1ccccc1`, “inactive”; as for `COc1ccc(S(=O)(=O)N2CCCC(C(=O)Nc3ccc(NC(=O)c4ccccn4)cc3)C2)cc1` (stereo not given), 7.31 µM (active).
Still for that read-out and setting: the value for `COCc1cc(C)nc2sc(C(=O)NC3CCCCC3)c(N)c12` was “inactive”; that for `CC(O)CN(Cc1ccc(Cl)cc1)CC(C)O` (stereo not given) was “inactive”; that for `O=C(Nc1ccn(Cc2ccc(F)cc2)n1)c1ccncc1` was 18.4 µM (active).
In the case of `Nc1nc(SC23CC4CC(CC(C4)C2)C3)ns1`, the Potency result was “inactive”.
Consider `CCC(C)NC(=O)C1c2ccccc2C(=O)N1Cc1ccccc1` (stereo not given), for which the Potency result was “inactive”.
As to `Cc1ccc(N2C(=O)CC(Nc3cccc4ccccc34)C2=O)cc1` (stereo not given), the Potency result is “inactive”.
Turning to `C=C1C(=C/C=C2\CCC[C@]3(C)[C@@H]([C@H](C)CCCC(C)(C)O)CC[C@@H]23)C[C@@H](O)C[C@@H]1O`, the Potency is 9.44 µM (active).
The same measure, in the same setting: as for `O=C(NCc1ccccn1)C1CCN(S(=O)(=O)c2ccc(Br)cc2)CC1`, the entry is “inactive”; as for `COCC1CCN(C(=O)CCc2nnc(C3(c4ccc(Cl)cc4)CCC3)o2)C1` (stereo not given), “inactive”.
As to `N#Cc1ccc(-c2cccs2)nc1SCc1ccc(Br)cc1`, the Potency result was “inactive”.
On the same count and under the same terms, the value for `CCc1cc(=O)oc2c(C)c(OCC(=O)N3CC[C@@]4(O)CCCC[C@H]4C3)ccc12` was “inactive”.
Same read-out and setting: as for `CC(C)(C)NC(=O)C(CCc1ccccc1)n1c(=O)c(-c2ccccc2)nc2ccccc21` (stereo not given), the figure is 5.17 µM (active); as for `Nc1c(-c2ccccc2)nnn1Cc1ccccc1`, “inactive”; as for `C/C(=N\NC(=O)C1(C)CC1(Br)Br)c1ccc(C)cc1C` (stereo not given), “inactive”.
For `COc1cccc(-c2cccc(NC(=O)C3CCN(C4CCC4)CC3)c2)c1`, the Potency result was “inactive”.
Regarding `Cc1noc(C)c1NC(=O)Nc1ccc2c(c1)C(=O)N([C@H](C)CO)C[C@H](C)[C@@H](CN(C)C(=O)Nc1ccc(C(F)(F)F)cc1)O2`, the Potency entry is “inactive”.
Turning to `O=[N+]([O-])c1cccc(/C=N/Nc2ncc(Br)cn2)c1`, the Potency entry was “inactive”.
Still for that read-out and setting: the value for `CC(=O)Nc1ccc(S(=O)(=O)N(C)CC(=O)NCCC2=CCCCC2)cc1` was “inactive”; that for `CC(=O)N/N=C/c1cc2c(cc1[N+](=O)[O-])OCO2` was “inactive”.
As to `COc1ccc(C)cc1Nc1nc(C)nc2c1oc1ccccc12`, the Potency result was “inactive”.
Regarding `Cc1csc2nc(COc3ccc(NC(=O)COc4ccccc4)cc3)cc(=O)n12`, the Potency result is “inactive”.
Same read-out and setting: the value for `CCN(CC)c1ccc2cc(C(N)=O)/c(=N\NC(=O)c3ccncc3)oc2c1` was 16.4 µM (active); that for `c1ccc(Cc2cc[n+](Cc3ccccc3)cc2)cc1` was 23.1 µM (active).
As for `CCCOc1ccccc1-c1nc(SCCC(=O)O)n[nH]1`, the Potency entry was “inactive”.
With `COc1ccc2nc(NC(=O)[C@@H]3CCCN3C(=O)c3cccs3)sc2c1`, the Potency result is “inactive”.
The same measure, in the same setting: the value for `CCCCC12CN3CC(C)(CN(C1)C3c1ccc(O)c(OC)c1)C2=O` (stereo not given) was “inactive”.
The same measure, in the same setting: as for `Cn1ccsc1=NC(=O)c1cc(S(=O)(=O)N2CCOCC2)ccc1Cl`, the entry is “inactive”; as for `O=C(CCCCCNC(=O)c1ccccc1)N/N=C/c1ccccc1`, “inactive”; as for `CCOC(=O)c1c(C)[nH]c(CCC(=O)NCCCN2CCN(c3cc(C)ccc3C)CC2)c1C`, 4.61 µM (active).
Same read-out and setting: the value for `CC(C)(C)c1cc2cccnc2n1Cc1ccccc1` was “inactive”.
For `COc1ccccc1NC(=O)CCC(=O)OC(C)C(=O)c1ccccc1` (stereo not given), the Potency entry was “inactive”.
Still for that read-out and setting: as for `Cc1onc(-c2c(F)cccc2Cl)c1C(=O)N(C)CC(=O)Nc1cccc(F)c1`, the entry is “inactive”.
On the same count and under the same terms, as for `COc1ccc(Cn2c(=O)cc(C)[nH]c2=S)cc1`, the entry is “inactive”; as for `Cc1ccc(S(=O)(=O)NN=C2CC(C)(C)CC(=O)C2(C)C)cc1`, “inactive”.
On to `CCOC(=O)CC1(NC(=O)c2cc(COc3cncc(Cl)c3)on2)CCCCC1`, for which the Potency was 23.1 µM (active).
As for `COc1cccc(NC(=O)c2ccc(Cn3cc([N+](=O)[O-])cn3)o2)c1`, the Potency result was “inactive”.
The same measure, in the same setting: the value for `COc1cccc(CNC(=O)c2ccc3c(c2)sc2nc(-c4cccc(OC)c4)cn23)c1` was 6.51 µM (active); that for `COc1ccc(C2=NOC(COC(=O)c3ccc4ccccc4n3)C2)cc1` (stereo not given) was “inactive”; that for `CN1CCN(NC(=O)c2ccc(S(=O)(=O)N3CCCCCC3)cc2)CC1` was “inactive”.
On to `CCOC(=O)Cn1c(O)c(N=NC(=O)CNC(=O)Cc2ccccc2)c2ccccc21`, for which the Potency entry is “inactive”.
In the case of `COc1ccccc1N1CC(C(=O)Nc2ccc(S(=O)(=O)N3CCOCC3)cc2)CC1=O` (stereo not given), the Potency entry was “inactive”.
On the same count and under the same terms, as for `CC(C)(C)c1ccc(SCCc2ccncc2)cc1`, the figure is 18.4 µM (active); as for `Cc1ccc(N(CC(=O)NC2CCCCC2)C(=O)CCCC(=O)Nc2ccccn2)c(C)c1`, “inactive”.
The same measure, in the same setting: the value for `COC(=O)C1=C(c2ccccc2)c2ccccc2S(=O)(=O)N1CC(=O)Nc1ccccc1C(F)(F)F` was “inactive”; that for `O=c1c(-c2cccc(Cl)c2)c[nH]n1-c1ccccc1` was “inactive”.
On the same count and under the same terms, as for `O=C(COC(=O)c1ccc(O)cc1O)NC(=O)c1ccccc1`, the entry is “inactive”; as for `O=C(NCc1ccc2c(c1)OCO2)c1cc([N+](=O)[O-])ccc1N1CCOCC1`, 3.26 µM (active).
Regarding `COc1ccc(NC(=O)c2nc(-n3nc(C)cc3C)ccc2Cl)cc1Cl`, the Potency result was “inactive”.
The same measure, in the same setting: as for `Cc1ccccc1OCc1nc2c3cnn(-c4ccccc4F)c3ncn2n1`, the entry is “inactive”; as for `CC(CNC(=O)c1ccc(N)cc1)NC(=O)c1ccc(N)cc1` (stereo not given), “inactive”.
For `Cc1ccc(C(=O)NCC(c2cccs2)N(C)C)cc1S(=O)(=O)N1CCOCC1` (stereo not given), the Potency entry was “inactive”.
For the molecule `C=CCn1c(C)cc(C2=NNC(=NCC)SC2)c1C`, the Potency was 16.4 µM (active).
As for `CCOc1c(Nc2cccc(Cl)c2)c(=O)c1=O`, the Potency result was “inactive”.
`COc1cc(OC)c(NC(=O)c2cc(S(=O)(=O)N3CCCC3)cn2C)cc1Cl`: the Potency result is “inactive”.
Same read-out and setting: the value for `Cc1cccc(Nc2cc(C)nc(-n3nc(C)cc3C)n2)c1` was 3.26 µM (active).
Still for that read-out and setting: the value for `Cc1cc(OCC(=O)NC2CCN(C)CC2)ccc1[N+](=O)[O-]` was “inactive”; that for `O=C(Nc1ccccc1)/C(=C/c1ccc([N+](=O)[O-])cc1)NC(=O)c1ccccc1` was “inactive”; that for `NC(=O)C1CCN(C(=O)COc2cccc3cccnc23)CC1` was “inactive”.
Take `Cc1ccc(C(=O)CN2C(=O)NC3(CCOc4ccccc43)C2=O)s1` (stereo not given): the Potency result is “inactive”.
With `COc1cc(OC)cc(C(=O)NC(C(=O)N2CCC2)C(C)C)c1` (stereo not given), the Potency entry is “inactive”.
On the same count and under the same terms, as for `Cc1ccc(NC(=O)C2CCC(C(C)(C)C)CC2)cc1S(=O)(=O)N1CCOCC1` (stereo not given), the figure is 13 µM (active); as for `C=CCOc1ccccc1NC(=O)CN1C(=O)CNC1=O`, “inactive”; as for `COc1ccc(/C=N/NC(=O)c2ccccc2)cc1OS(=O)(=O)c1ccccc1`, “inactive”.
Take `Cc1ccc(N2C(=O)CC(Sc3ncn[nH]3)C2=O)cc1` (stereo not given): the Potency is 5.17 µM (active).
Turning to `O=c1[nH]c(=O)n(Cc2ccco2)c2c1C(C(F)(F)F)(C(F)(F)F)N=C(c1ccco1)N2`, the Potency entry was “inactive”.
On the same count and under the same terms, the value for `OCCN1CCN(c2ncnc3c2ncn3[C@H]2CN(Cc3ccco3)C[C@@H](CO)O2)CC1` was “inactive”; that for `CCC(=O)/C(=C(/O)c1ccccc1)c1nc2ccccc2[nH]1` was “inactive”; that for `CCc1cccc(NC(=O)CCC(=O)O)c1` was “inactive”.
On the same count and under the same terms, the value for `CN1CCN2c3ccccc3Cc3ccccc3[C@@H]2C1` was 13.3 µM (active); that for `COc1ccc(C(=O)O)cc1S(=O)(=O)NCc1cccnc1` was “inactive”.
Same read-out and setting: the value for `COc1ccc(OC)c(S(=O)(=O)N2CCCC(C(=O)NCCc3ccccc3)C2)c1` (stereo not given) was “inactive”; that for `O=C(Nc1cc(-c2nc3ccccc3o2)ccc1Cl)c1cc([N+](=O)[O-])ccc1N1CCOCC1` was “inactive”; that for `CCCNC(=O)c1onc(CSc2ccc(F)cc2)c1C(=O)NC(C)C` was “inactive”.
Regarding `Cc1ccc(C(=O)Nc2cccc(-c3nc(CNC(=O)c4ccccc4-n4cccn4)c(C)o3)c2)s1`, the activity change, negative = growth inhibition was -16.4% [at 9.04 µM] (inactive).
Consider `Cc1ccc(S(=O)(=O)N2C[C@@H]3CCCC[C@@H]3[C@@H](C)[C@H]2c2cn(Cc3ccccc3)c3ccc(F)cc23)cc1`, for which the Potency was 6.51 µM (active).
On the same count and under the same terms, as for `COc1ccc(C(=O)NC(=S)Nc2ccccc2N2CCN(S(C)(=O)=O)CC2)cc1OC`, the figure is 12.6 µM (active); as for `COc1ccccc1N1CCN(/N=C/c2ccc(O)cc2O)CC1`, “inactive”.

The values above are taken from PubChem BioAssay AID686979 (National Center for Advancing Translational Sciences (NCATS), 2013).
